# Screens: PubChem, The Scripps Research Institute Molecular Screening Center
# Only some compounds are listed: those with a hit (about 1.1% of all), similar ones and a draw of the others.
# MsrA inhibitor: inhibitors of bovine MsrA. hit rate 0.75% among 360,000. purified bovine MsrA, absorbance read-out. AID 651718. inhibition, % at 15.5 µM; in the data active = inhibition above about 4.5%;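 note: 0% = vehicle wells with enzyme and 100% = reference inhibitor wells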
# PKA-R1A act: activates the PKA-R1A holoenzyme complex. P00514+P68181. PKA-R1A dissociation, Cy5-IP20 fluorescence polarization; scaled: DMSO 0%, 113 µM cGMP 100%. activation, % at 11.4 µM. hit rate 0.083% among 340,000;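 active = percent activation above the mean of all tested compounds plus 3 SD, cut at about 19% in these data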;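 note: higher means more PKAc released from R1A so a rise in polarization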
# PKA-R2B activ: activators of human PKA-R2B complex; P22694+P31323; PKA-R2B holoenzyme dissociation, Cy5-IP20 fluorescence polarization; R2B truncated from residue 108, S112A mutant; 0% DMSO only, 100% 113 µM cGMP; activation, % at 11.4 µM; hit rate 0.079% among 340,000;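 active = activation above a cutoff set at the mean over all compounds plus 3 SD, cut at about 18% in these data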;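 note: higher means more holoenzyme dissociation and a rise in polarization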
# Target sequence (P31323 whole entry, looked up, other chains not shown, the tested form may be a part): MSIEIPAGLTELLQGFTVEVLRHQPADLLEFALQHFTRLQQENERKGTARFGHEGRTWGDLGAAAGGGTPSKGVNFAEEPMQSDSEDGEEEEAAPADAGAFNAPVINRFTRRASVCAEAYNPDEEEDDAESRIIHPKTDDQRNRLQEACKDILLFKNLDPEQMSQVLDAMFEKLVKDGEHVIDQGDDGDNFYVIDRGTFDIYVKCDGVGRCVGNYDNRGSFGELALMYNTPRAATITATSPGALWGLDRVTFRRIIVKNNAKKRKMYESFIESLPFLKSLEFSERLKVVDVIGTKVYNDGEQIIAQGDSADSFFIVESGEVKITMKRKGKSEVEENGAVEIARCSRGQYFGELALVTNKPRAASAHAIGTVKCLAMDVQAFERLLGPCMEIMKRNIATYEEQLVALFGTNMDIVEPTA
# MsrA act: bovine methionine sulfoxide reductase A activation; purified bovine MsrA, absorbance read-out; activation, % at 10.6 µM; hit rate 0.3% among 360,000; AID 602163; in the data active = activation above about 7.5%;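 note: 0% = vehicle and 100% = reference activator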
# MsrA act confirm: bovine methionine sulfoxide reductase A activation confirmed; shares compounds with MsrA act; purified bovine MsrA, absorbance read-out; activation, % at 10.6 µM; hit rate 12% among 1,000; in the data active = activation above about 4%;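 note: enzyme coupled to thioredoxin and thioredoxin reductase with NADPH; 0% = vehicle wells and 100% = reference activator wells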
# Numbers without * were called inactive; . = no result given; ! = not confirmed by another sample.
SMILES,MsrA inhibitor,PKA-R1A act,PKA-R2B activ,MsrA act,MsrA act confirm
NS(=O)(=O)c1ccc(NC(=O)COC(=O)c2ccc([N+](=O)[O-])s2)cc1,2,-1,11,28*,12*
COc1ccc(C(=O)NC(C)c2ccccc2)cc1Br (centres undefined),-1,5,-7,-4,.
N#Cc1cn(CC(=O)N2CCCc3ccccc32)c2ccccc12,1,-4,4,8.1*,1
CCN(/N=C/c1ccc(Cl)cc1)c1cc(=O)n(C)c(=O)[nH]1,3,1,-4,-6,.
COc1ccc(-n2c(=O)[nH]cc(C(=O)Nc3ccc4c(c3)OCO4)c2=O)cc1OC,-1,-7,1,12*,0
COc1ccc(-n2cc(CN3CCC(OC)CC3)c(-c3cccc(F)c3)n2)cc1,0,1,-8,8.2*,-4
CCCN1CCCCC(NC(=O)c2ccccc2C)C1=O (centres undefined),0,.,.,.,.
O=C(N/C(=C/c1ccc(Br)cc1)C(=O)N1CCOCC1)c1ccco1,1,-12,-3,-3,.
CS(=O)(=O)Nc1ccc(C(=O)NCCSCc2c(F)cccc2Cl)cc1,-1,6,3,8.3*,1
COC(=O)C1=C(C)N(Cc2ccc(C(F)(F)F)cc2)C(=NCc2ccc3c(c2)OCO3)NC1c1ccccc1 (centres undefined),-1,.,.,.,.
CCn1c(-c2ccc(C)cc2)n[nH]c1=S,0,-10,-3,-4,.
COC1=C(c2ccccc2)C(=O)c2ccccc2C1=O,4,-9,-3,-2,.
CCCCCCCCN1C(=O)[C@@H](CC(=O)NCCCOCCCC)C[C@@]2(C(=O)OC)C1=C[C@H](C(C)(C)C)O[C@@H]2C,0,.,.,.,.
Cn1c(=O)n(CC(=O)O)c(=O)c2c1nc1n2CCS1,-1,12,9,8.5*!,-1
CCCCc1nnc(NC(=O)CCS(=O)(=O)c2ccc(C)cc2)s1,-2,-3,-3,7.8*,2
CCc1cccc(CC)c1NC(=O)/C(C#N)=C/c1ccccc1C(F)(F)F,0,-4,-9,11*,-1
Cc1ccccc1-c1noc(CCC(=O)NCc2ccco2)n1,-1,3,14,12*,-2
C[C@H](CO)N1C[C@H](C)[C@@H](CN(C)Cc2ccccc2)OCCCC[C@H](C)Oc2ccc(N(C)C)cc2C1=O,0,-6,6,8.7*,-3
COc1ccc(Cn2c(C)cc(O)cc2=O)cc1,0,.,.,.,.
CCc1nnc(NC(=O)CCS(=O)(=O)c2ccc(C)cc2)s1,0,-3,0,-7,.
O=C(c1ccccc1)N(CCO)Cc1cc2cc3c(cc2[nH]c1=O)OCCO3,1,7,-6,-4,.
COCCCN=Cc1c(C)[nH]n(-c2ccc(Br)c(C)c2)c1=O,0,-9,-11,9.3*,-4
COc1ccccc1NC(=O)COC(=O)c1ccc([N+](=O)[O-])s1,2,-3,-13,33*,18*
Cn1cc(/C=C/C(=O)c2ccccc2)c2ccccc21,1,-1,1,9.1*,-3
COC(=O)c1cc2c(c3c4cc(C)ccc4n(S(=O)(=O)c4cccc(C)c4)c13)C(=O)N(Cc1ccccc1OC)C2,1,.,.,.,.
SMILES,MsrA inhibitor,PKA-R1A act,PKA-R2B activ,MsrA act,MsrA act confirm
COc1cc(S(=O)(=O)Nc2ccc(C)cc2)ccc1N=Cc1c(C)c(C#N)c(=O)n(C)c1O,3,.,.,-7,.
CCn1cc(/C=C(\NC(=O)c2ccc(OC)c(OC)c2)C(=O)NCCN2CCOCC2)c2ccccc21,3,-2,4,-8,.
CC1CCCC(C)N1/N=C/c1cc(Br)cc(Br)c1O (centres undefined),0,0,2,9.2*,3
Nc1[nH]c(C(=O)c2ccccc2)c(-c2ccc3c(c2)OCO3)c1C(=O)NCCc1c[nH]c2ccccc12,1,.,.,.,.
CCC(=O)N1Cc2cc(C(=O)NCC(F)(F)F)nc(-c3cccc(-c4cncnc4)c3)c2[C@@H]1CCO,-2,.,.,8.2*,-5
CC1(C)Cc2c(sc(NC(=O)COc3ccc(Cl)cc3)c2C(N)=O)C(C)(C)N1,-1,6,13,12*,-1
O=C(NCc1ccccc1)[C@@H]1CCCN1C(=O)[C@H]1CCCN1C(=O)c1ccc(Cl)cc1,0,.,.,.,.
O=C(CCCn1c(=S)[nH]c2cc3c(cc2c1=O)OCO3)N1CCN(c2ccccn2)CC1,0,-1,4,18*,3
CCOC(=O)Nc1ccc2c(c1)N(C(=O)CN(CC)CC)c1ccccc1C=C2,-1,-2,-11,7.9*,0
COC(=O)C1=C(C)N(C)C(=NCc2ccc(C(F)(F)F)cc2)NC1c1ccc(Cl)cc1 (centres undefined),-2,.,.,.,.
COc1ccc(NC2CCCN(C(=O)C3=NNC(=O)CC3)C2)cc1 (centres undefined),-1,10,3,0,.
NC(=O)c1cc(S(=O)(=O)N2CCCC2)ccc1OCCOc1ccccc1F,-1,-3,-10,11*,-2
